Screening data as filed in PubChem BioAssay.
Hits are enriched below; roughly 3.5% of the tested compounds scored in any of these assays.
KCNK9 block: blocks the human KCNK9 two-pore domain potassium channel; Q9NPC2; HEK293 KCNK9, FluxOR thallium flux fluorescence; stronger effect = lower value; B-score at 10 µM; 1.2% of 310,000 active; AID 488922;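 active = ratio B-score over 3 SD below the library mean, with starting fluorescence within 5 SD of its mean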;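 note: negative B-score means less thallium flux so channel inhibition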
Kir21 block: blocks the mouse Kir2.1 inward-rectifier potassium channel | P35561 | HEK293-Kir2.1, FluxOR thallium flux fluorescence; stronger effect = lower value | B-score at 10 µM | 0.85% of 310,000 active | AID 1672;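 active = fluorescence ratio B-score at or below minus 3 SD of library scores, with starting-brightness B-score within 2 SD, cut at about -4.2 in these data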;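 note: channel flux triggered by added potassium and thallium sulfate stimulus; B-score of peak minus minimum fluorescence over baseline after thallium stimulus; more negative B-score means stronger Kir2.1 block with less thallium influx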
Target sequence (P35561 whole entry, looked up): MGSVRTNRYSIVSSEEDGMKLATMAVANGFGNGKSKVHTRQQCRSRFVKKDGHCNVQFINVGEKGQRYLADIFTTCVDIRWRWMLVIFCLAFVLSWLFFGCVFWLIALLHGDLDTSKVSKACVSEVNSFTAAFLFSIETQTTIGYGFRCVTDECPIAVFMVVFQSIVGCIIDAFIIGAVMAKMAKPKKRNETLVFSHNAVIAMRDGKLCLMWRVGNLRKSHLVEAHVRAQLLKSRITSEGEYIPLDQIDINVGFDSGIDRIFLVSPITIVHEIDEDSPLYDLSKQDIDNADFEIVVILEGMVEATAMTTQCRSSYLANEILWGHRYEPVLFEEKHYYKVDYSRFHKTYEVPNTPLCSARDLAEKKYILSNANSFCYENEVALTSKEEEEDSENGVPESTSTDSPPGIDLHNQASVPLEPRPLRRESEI
TMEM16A act: activates or potentiates the mouse TMEM16A chloride channel; AID 623877; Q8BHY3; 0.3% of 340,000 active; HEK293 TMEM16A/YFP-H148Q/I152L, iodide quench fluorescence; stronger effect = lower value; B-score at 10 µM;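 active = fluorescence-ratio B-score plate-corrected deviation score at least 3 library SD below zero, with starting fluorescence score within 5 deviations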;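 note: channel opened by trigger with iodide after compound preincubation; score built on the fluorescence ratio of max minus min over baseline; more negative score means more quench and so TMEM16A activation or potentiation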
KCNK3 block: human KCNK3 channel inhibition, primary screen; O14649; CHO-KCNK3 thallium flux, FluxOR fluorescence; stronger effect = lower value; B-score at 10 µM; 0.84% of 340,000 active; AID 602410;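 active = B-score under library mean minus 4 SD, starting fluorescence ratio at most library mean plus 5 SD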;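 note: more negative B-score means stronger inhibition of thallium flux through KCNK3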
ANO1 block: mouse TMEM16A channel inhibition, primary screen | Q8BHY3 | HEK293 TMEM16A/YFP iodide influx fluorescence, ionomycin | normalized B-score (activity score, 25-100; higher = stronger inhibition) at 10 µM | 1.2% of 310,000 active;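 active = ratio plate-corrected score three or more library SD toward inhibition, starting fluorescence score within five deviations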;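 note: score derived from kinetic fluorescence span divided by baseline fluorescence per well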
TMEM16A reconf: TMEM16A (mouse) chloride channel inhibition, re-confirmation; shares compounds with ANO1 block; HEK293 TMEM16A/YFP-H148Q, iodide quench fluorescence; ionomycin added to raise cell calcium; inhibition, % at 10 µM; 39% of 2,300 active; AID 652189;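 active = mean duplicate percent inhibition, scaled so buffer wells are 0 and the reference blocker 100, over three buffer SD above buffer mean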
TMEM16A Ca cntr: calcium mobilization counter-screen hit for TMEM16A inhibitor series. TMEM16A/YFP HEK293, Fluo4 calcium mobilization. calcium response (% of ionomycin), % at 10 µM. shares compounds with ANO1 block. 2% of 2,300 active;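 active = duplicate-averaged calcium signal over 20% of the ionomycin maximum, relative to buffer baseline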;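 note: each well's signal is peak minus trough fluorescence divided by its pre-addition baseline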
Parental YFP cnt: parental YFP-HEK293 iodide quench counter-screen activity; shares compounds with ANO1 block; ionomycin; YFP ratio F(max-min)/F0 at 10 µM; 2,300 tested, under 10 active; AID 652233;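 active = yellow fluorescent protein signal ratio exceeding the buffer control mean by over 5 SD of those controls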;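 note: ratio is mean of duplicate wells from kinetic YFP trace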
ClC-1 inh: blocks the rat ClC-1 voltage-dependent chloride channel. shares compounds with ANO1 block. CHO ClC-1-YFP, iodide influx fluorescence quench; iodide control reads 0, buffer control 100. ratio percent, % at 10 µM. 2,300 tested, under 10 active. AID 652236;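 active = duplicate-mean ratio percent above the mean of iodide-only control wells, which defines zero, plus 5 of their SD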;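 note: higher percent means stronger block of ClC-1 iodide influx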
KCNK3 inh conf: confirmation of human KCNK3 two-pore domain potassium channel inhibitors; 99% of 2,400 active; CHO-KCNK3 thallium flux, FluxOR fluorescence; 0% buffer, 100% carvedilol maximal block; ratio percent of control, % at 10 µM; shares compounds with KCNK3 block; AID 651638;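 active = ratio percent of control, averaged over triplicates, above buffer control mean plus 5 SD, cut at about 64% in these data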;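 note: ratio is the fluorescence rise from min to max over baseline after thallium stimulus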
KCNK3 uninduced: counter-screen for KCNK3 inhibitors: effect in non-induced cells. shares compounds with KCNK3 block. non-induced KCNK3 parental cells, FluxOR thallium flux; stronger effect = lower value. thallium flux ratio (lower = more inhibition) at 10 µM. 40% of 2,400 active. AID 651747;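 active = thallium flux ratio, averaged over three wells, more than 5 SD below the buffer control mean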;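 note: host cells are CHO cells without KCNK3 induction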
Hits are given with their value; . = inactive; / = no result given.

SMILES	KCNK9 block	Kir21 block	TMEM16A act	KCNK3 block	ANO1 block	TMEM16A reconf	TMEM16A Ca cntr	Parental YFP cnt	ClC-1 inh	KCNK3 inh conf	KCNK3 uninduced
c1ccc(-n2cnc3cc(NCc4ccco4)ccc32)cc1	.	.	.	.	.	/	/	/	/	/	/
CCN(CC)S(=O)(=O)c1cc(C(=O)OCC(=O)c2ccc3c(c2)NC(=O)CO3)ccc1Cl	.	.	.	.	100	18%	.	.	.	/	/
Cc1ccccc1C(=O)Oc1cccc(Nc2ncnc3ccccc23)c1	-7.2	.	.	-8.8	25	30%	.	.	.	132	0.15
Cc1ccc(-c2noc(CCCC(=O)NC3CCCCC3)n2)cc1	.	.	.	.	25	.	.	.	.	/	/
CC1CN(C(=O)COC(=O)Cc2ccc(Cl)cc2)CC(C)O1 (stereo not drawn)	/	/	.	.	/	/	/	/	/	/	/
CN(C)CCO[C@@H](c1ccc(Cl)cc1)c1ccccn1	.	.	.	.	.	/	/	/	/	/	/
Nc1nc(Cl)cc(N2CCC(c3cc(-c4ccc(Cl)cc4Cl)n[nH]3)CC2)n1	.	.	.	.	100	.	.	.	.	/	/
Cc1noc(C)c1COc1cccc(C(=O)OCCOc2ccc(F)cc2)c1	.	.	.	-14	100	.	.	.	.	116	.
COc1cc(C2NC(=O)NC(C)=C2C(=O)OCC2CCCCC2)ccc1O (stereo not drawn)	.	.	.	.	.	/	/	/	/	/	/
Cc1ccc(S(=O)(=O)N(C)c2ccc3ccccc3c2)cc1	.	.	.	-9.4	100	.	.	.	.	122	0.13
COc1ccccc1CN(C)C(=O)c1cnc(C)cn1	.	.	.	.	.	/	/	/	/	/	/
COc1cccc(C2NC(=O)c3sc(=S)n(-c4ccccc4)c3N2)c1 (stereo not drawn)	.	.	.	.	.	/	/	/	/	/	/
O=C(NC1CCCCCC1)C(=S)NCc1ccccc1	.	.	.	.	.	/	/	/	/	/	/
COc1ccc(N2CC(C(=O)O)CC2=O)cc1 (stereo not drawn)	.	.	.	.	.	/	/	/	/	/	/
CCOC(=O)c1nc(C)nc(Sc2n[nH]c(-c3cc(C(F)(F)F)cc(C(F)(F)F)c3)n2)c1C	.	.	.	-9.4	25	30%	.	.	.	102	0.12
Cc1ccc(-c2nc(C#N)c(N3CCCCC3)o2)cc1	.	.	.	.	.	/	/	/	/	/	/
O=C(NCc1ccc2c(c1)OCO2)c1cc(-c2ccccc2)nn1CC1CC(c2cccnc2)=NO1 (stereo not drawn)	.	.	.	.	.	/	/	/	/	/	/
CCCCC(=O)Oc1c(S(=O)(=O)c2ccccc2)c(C)nn1C(C)(C)C	.	.	.	-10	25	.	.	.	.	118	.
N=c1n(Cc2ccc(Cl)cc2)c2ccccc2n1CC(O)COc1ccccc1 (stereo not drawn)	.	-9.6	.	-12	25	28%	.	.	.	123	.
Cc1cc(NCc2ccccn2)n2nc(C)c(-c3ccccc3)c2n1	.	.	.	.	.	/	/	/	/	/	/
COc1ccc(OCC(O)CN2C(=O)c3ccccc3S2(=O)=O)cc1 (stereo not drawn)	.	.	.	.	.	/	/	/	/	/	/
Cc1cccn2c(NCc3ccc4c(c3)OCO4)c(-c3ccc(O)cc3)nc12	.	.	.	.	.	/	/	/	/	/	/
CCCc1cc(C(=O)Nc2ccc(C(=O)c3ccccc3)cc2)n(C)n1	.	.	.	-13	100	40%	.	.	.	132	0.15
